Screening data from PubChem BioAssay.
Only some compounds are listed: those with a hit (about 0.93% of all), similar ones and a draw of the others.
TAR Tat displ: TAR RNA-Tat peptide displacers, HIV-1, primary screen, biochemical, FRET, FAM/TAMRA-labeled Tat | z-score (test concentration not listed) | HIV-1 TAR RNA, Tat peptide displacement FRET; stronger effect = higher value | AID 1259389, 2018 | 0.6% of 100,000 active; active = z-score of 3 or more in at least 2 runs
CDC25B CDK2 inh: primary biochemical HTRF screen for blockers of M-phase inducer phosphatase 2 binding to CDK2/cyclin A; 0.72% of 94,000 active; z-score (test concentration not listed); HTRF CDC25B-CDK2/CyclinA binding, anti-His/anti-Flag; stronger effect = higher value; P30305+P24941; in the data active = z-score above about 3.2
Numbers stand for hits.

`O=C(O)c1c[nH]c2ccc(S(=O)(=O)N3CCCC3c3ccco3)cc2c1=O` (configuration not stated) gave TAR Tat displ 5.5 and CDC25B CDK2 inh inactive.
For CCCCc1cc(=O)oc2c(C)c(OCC(N)=O)ccc12 the results were CDC25B CDK2 inh inactive.
O=C(Nc1ccc2c(c1)CCN2S(=O)(=O)c1ccccc1)NC1CCCC1 was read as TAR Tat displ inactive.
`Cn1cc(S(=O)(=O)N2CCc3ccccc32)cc1C(=O)NCc1cccs1` gave TAR Tat displ inactive and CDC25B CDK2 inh inactive.
`CC1CCCCN1CCN1C(=O)c2ccc(-c3ccco3)n2CC1(C)C(=O)NC1CCCCC1` (configuration not stated) gave TAR Tat displ inactive.
For O=C(COc1ccccc1)Nc1ccc(OCc2cc(=O)n3cc(Cl)ccc3n2)cc1 the results were TAR Tat displ inactive.
Screening O=C(NCc1ccco1)NCc1cccn1Cc1cccc(F)c1 returned TAR Tat displ inactive.
Screening O=C(/C=C/c1cccs1)NC(=S)Nc1ccccc1 returned CDC25B CDK2 inh 8.3.
CC1SCC(=NOC(=O)Nc2ccc(Cl)cc2)CS1 (configuration not stated) was read as CDC25B CDK2 inh inactive.
`c1ccc(CNc2nc3ccccc3n3nnnc23)nc1` gave TAR Tat displ inactive and CDC25B CDK2 inh inactive.
For N#CC1=C2SCN(C3CCCC3)CN2C(=O)CC1c1ccc(F)cc1 (configuration not stated) the results were TAR Tat displ inactive and CDC25B CDK2 inh 4.01.
Screening CCN(Cc1cc2cc(C)ccc2[nH]c1=O)S(=O)(=O)c1ccc(C)cc1 returned TAR Tat displ inactive and CDC25B CDK2 inh inactive.
Cc1ccc(C2CC(=O)N3CN(CCC(C)C)CSC3=C2C#N)cc1 (configuration not stated) was read as TAR Tat displ inactive and CDC25B CDK2 inh 5.2.
O=c1cc(CSc2ccc(Cl)cc2)[nH]c2[nH]n(-c3ccccc3)c(=O)c12 was read as TAR Tat displ 4.6 and CDC25B CDK2 inh inactive.
Screening CCOC(=O)c1sc2nc(C)nc(Oc3ccc(OCC)cc3)c2c1C returned TAR Tat displ inactive.
`C[C@@H]1O[C@@H](O[C@H]2[C@H](Oc3cc(O)c4c(=O)cc(-c5ccc(O)cc5)oc4c3)O[C@H](CO)[C@@H](O)[C@@H]2O)[C@H](O)[C@H](O)[C@H]1O` gave TAR Tat displ inactive.
For Cc1ccc2[nH]c(=O)c(CN(C(C)C)S(=O)(=O)c3ccccc3)cc2c1 the results were TAR Tat displ 19.1 and CDC25B CDK2 inh inactive.
Screening Cc1cc(C)cc(NC(=O)CSc2nn3c(=O)c(C)nnc3s2)c1 returned TAR Tat displ inactive.
Screening CCc1ccc(C2Nc3ccc(C(=O)O)cc3C3C=CCC32)cc1 (configuration not stated) returned CDC25B CDK2 inh inactive.
Screening CSc1nc2c(c(Nc3ccc(O)c(C(=O)O)c3)n1)CCC2 returned TAR Tat displ 17.9 and CDC25B CDK2 inh inactive.
For Cc1ccc(C2C(C(=O)c3ccc(C)o3)=C(O)C(=O)N2Cc2cccnc2)cc1 (configuration not stated) the results were TAR Tat displ inactive and CDC25B CDK2 inh inactive.
O=C(CSc1ccc([N+](=O)[O-])cc1Cl)NCc1ccccc1 was read as CDC25B CDK2 inh 14.8.
O=C(Nc1nn2c(-c3ccco3)nnc2s1)c1ccco1 was read as TAR Tat displ 22.5 and CDC25B CDK2 inh inactive.
Screening O=C(CSc1nc(=O)n(CCN2CCOCC2)c2c1CCC2)Nc1ccccc1F returned TAR Tat displ inactive.
For CCc1c(CN2CCN(Cc3ccc4c(c3)OCO4)CC2)csc1C the results were TAR Tat displ inactive.
O=C1NC(c2ccco2)c2c1n[nH]c2-c1ccco1 (configuration not stated) was read as TAR Tat displ inactive and CDC25B CDK2 inh 5.3.
For COc1ccc(-c2cc3c4c(C)n(Cc5ccccc5)c(C)c4c(C)nn3c2)cc1 the results were TAR Tat displ inactive and CDC25B CDK2 inh inactive.
`c1ccc(C2Nc3cccc4cccc(c34)N2)cc1` gave TAR Tat displ 10 and CDC25B CDK2 inh inactive.
For O=c1cc(CSc2nc3ccccc3s2)[nH]c2[nH]n(-c3ccccc3)c(=O)c12 the results were TAR Tat displ 6.2 and CDC25B CDK2 inh inactive.
For O=c1c(-c2ccc(O)cc2)coc2cc(O)cc(O)c12 the results were TAR Tat displ inactive and CDC25B CDK2 inh inactive.
NS(=O)(=O)c1ccc(Nc2cc(-c3ccco3)cs2)cc1 was read as CDC25B CDK2 inh 17.2.
For Cc1cccc(-c2noc(COc3cccc(C)c3C)n2)c1 the results were CDC25B CDK2 inh inactive.
`CCCNC(=O)O/N=C(\N)c1cc(Cl)c(N)c(Cl)c1` gave CDC25B CDK2 inh inactive.
O=c1[nH]c2ccc(S(=O)(=O)N3CCN(c4cccc(Cl)c4)CC3)cc2[nH]c1=O was read as TAR Tat displ 20 and CDC25B CDK2 inh inactive.
Screening FC(F)(F)C(=C(SSCc1ccccc1)C(F)(F)C(F)(F)F)C(F)(F)F returned CDC25B CDK2 inh 4.3.
Screening COc1cccc(-c2nc3c(c(=O)[nH]2)Cc2cccc(OC)c2O3)c1O returned TAR Tat displ 11.6 and CDC25B CDK2 inh inactive.
Screening C=C(C)/C=C1/C=CC(=O)C(C)=C1 returned TAR Tat displ 4.55.
`CC1=C(c2ccc(F)cc2)S(=O)(=O)N=C1N1CCN(C)CC1` gave TAR Tat displ inactive.
N#CC1=C2SCN(Cc3ccco3)CN2C(=O)CC1c1cccc2ccccc12 (configuration not stated) was read as TAR Tat displ inactive and CDC25B CDK2 inh inactive.
For CC1CCN(CCNC(=O)c2cnc3sc(N4CCOCC4)nn3c2=O)CC1 the results were TAR Tat displ inactive and CDC25B CDK2 inh inactive.
CCN1CCN(c2cc(Nc3ccc4c(c3)OCO4)c3c4c(onc24)-c2ccccc2C3=O)CC1 was read as TAR Tat displ inactive and CDC25B CDK2 inh inactive.
Screening O=C1CC(c2ccc(O)c(O)c2)c2c(nc(SCc3ccccc3)[nH]c2=O)N1 (configuration not stated) returned TAR Tat displ 16.6 and CDC25B CDK2 inh inactive.
For COc1ccc(NC(=O)N(CCC(C)C)C(C)c2ccco2)c(OC)c1 (configuration not stated) the results were TAR Tat displ inactive.
For Cc1ccc(NC(=O)Nc2nnc(CC(=O)Nc3ccccc3)s2)cc1 the results were CDC25B CDK2 inh inactive.
Cc1sc2ncn(CC(=O)N3CCCC3)c(=O)c2c1S(=O)(=O)N1CCCCC1 was read as CDC25B CDK2 inh inactive.
Screening O=C1c2ccccc2C(=O)c2cc(NC(=O)C(Cl)(Cl)Cl)ccc21 returned CDC25B CDK2 inh 16.
O=c1cc(-c2ccccc2)oc2ccc(-c3nn[nH]n3)cc12 was read as CDC25B CDK2 inh inactive.
`Cc1cc(=O)n(CC(=O)NCc2ccco2)c2c1c(C)nn2C` gave TAR Tat displ inactive.
COc1cc(OC)cc(C(=O)Nc2noc3ccccc23)c1 was read as TAR Tat displ inactive and CDC25B CDK2 inh inactive.
O=C(/C=C/c1cccs1)NC(=S)NCc1ccccc1 was read as CDC25B CDK2 inh inactive.
Cc1cccc(N2CSC3=C(C#N)C(c4ccccc4Cl)CC(=O)N3C2)c1 (configuration not stated) was read as TAR Tat displ inactive and CDC25B CDK2 inh inactive.
